# Test results as given in PubChem BioAssay (NCATS).
# Results filed as inconclusive are left out. A call without a number means that no potency is given here. Calls of active or inactive are those of the source. Unless noted, the call rests on the fitted dose curve.
# System: not listed separately
# Experiment: qHTS for Inhibitors of the Functional Ribonucleoprotein Complex (vRNP) of Lymphocytic Choriomeningitis Arenaviruses (LCMV): Viability assay - alamar blue signal for LCMV Primary Screen (AID 1347085; calls by dose curve; tested in HEK293 reporter line; further: nearly all actives have a fitted effect of over 80% in size)
# Conditions: alamar blue viability counter-screen, LCMV vRNP screen cells; series mostly up to 57.5 µM
row,SMILES,Potency
1,Oc1ccc(C=Cc2cc(O)cc(O)c2)cc1,inactive
2,COc1cc(-c2cc(=O)c3c(O)cc(O)cc3o2)ccc1O,inactive
3,COc1cc2oc(=O)ccc2c(OC)c1CC(O)C(C)(C)O (centres undefined),inactive
4,COc1c2c(cc(O)c1C(C)=O)OC(C)(C)C=C2,inactive
5,C=C(C)[C@H]1CC=C(CO)CC1,inactive
6,CCOC(=O)CC(C)C,inactive
7,C=C1[C@H](n2cnc3c(=O)[nH]c(N)nc32)C[C@H](O)[C@H]1CO,inactive
8,SC1CCCC1,inactive
9,CC1=C(O)C(=O)OC1C (centres undefined),inactive

# Biological target: Nucleoprotein (Lymphocytic choriomeningitis virus (strain Armstrong)) (UniProt P09992)
# Sequence (P09992 whole entry, looked up): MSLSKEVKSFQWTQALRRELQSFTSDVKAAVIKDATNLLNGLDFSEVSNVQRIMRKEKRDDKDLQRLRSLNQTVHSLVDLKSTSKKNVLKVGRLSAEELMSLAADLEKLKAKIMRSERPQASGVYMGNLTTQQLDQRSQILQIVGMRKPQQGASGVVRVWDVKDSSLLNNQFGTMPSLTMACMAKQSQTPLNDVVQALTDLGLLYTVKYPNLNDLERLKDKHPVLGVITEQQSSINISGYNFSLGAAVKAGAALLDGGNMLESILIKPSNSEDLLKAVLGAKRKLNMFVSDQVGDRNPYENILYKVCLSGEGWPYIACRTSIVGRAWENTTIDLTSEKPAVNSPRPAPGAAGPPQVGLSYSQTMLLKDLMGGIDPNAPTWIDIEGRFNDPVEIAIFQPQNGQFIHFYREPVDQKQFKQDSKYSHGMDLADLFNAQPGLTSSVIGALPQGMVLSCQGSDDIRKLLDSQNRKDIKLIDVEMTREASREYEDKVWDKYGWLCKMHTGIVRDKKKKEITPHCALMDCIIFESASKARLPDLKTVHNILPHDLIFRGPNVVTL
# Experiment: qHTS for Inhibitors of the Functional Ribonucleoprotein Complex (vRNP) of Lymphocytic Choriomeningitis Arenaviruses (LCMV): LCMV Primary Screen - GLuc reporter signal (AID 1347086); further: nearly all actives have a fitted effect of over 70% in size
# Conditions: LCMV minigenome vRNP cell assay, Gaussia luciferase reporter; series mostly up to 57.5 µM
row,SMILES,Potency
1,CC1(C)CC(=O)CC(C)(C)N1,inactive
2,CC(=O)O[C@@H]1CC2C(C)(C)C(=O)C=C[C@]2(C)C2CC[C@]3(C)C(=CC[C@H]3C3CO[C@@H](C(C)(C)O)[C@H](O)C3)[C@@]21C (some centres undefined),inactive
3,CCOC(=O)[C@H]1O[C@H]1C(=O)N[C@@H](CC(C)C)C(=O)NCCC(C)C,inactive
4,N#CC(=C(N)Sc1ccc(N)cc1)c1ccccc1C(F)(F)F,inactive
5,CC(C)=CCc1c(O)cc2c(c1O)C(=O)CC(c1ccccc1)O2 (centres undefined),inactive
6,C=CCCCCCCCCCCCC(O)CC(O)COC(C)=O (centres undefined),inactive
7,CCCCCCOC(=O)c1ccccc1,inactive
8,COC(=O)C1=CO[C@@H](C)[C@@H]2CN3CCc4c([nH]c5ccccc45)[C@@H]3C[C@H]12,inactive
9,OC[C@H]1O[C@@H](O[C@H]2[C@@H](O)[C@@](O)(CO)O[C@@H]2CO)[C@H](O)[C@@H](O)[C@@H]1O,inactive
10,CC1OC(OC2C(CO)OC(OCC3OC(OC(=O)[C@@]45CCC(C)(C)C[C@@H]4C4=CC[C@@H]6[C@@]7(C)CCC(OC8OCC(O)C(O)C8OC8OC(C)C(O)C(O)C8O)[C@@](C)(CO)C7CC[C@@]6(C)[C@]4(C)CC5)C(O)C(O)C3O)C(O)C2O)C(O)C(O)C1O (some centres undefined),inactive
